Assay results published in publication PMC5540273 (PLoS ONE, 2017).

Tests used:
Conditions in all cases: concentration: 1 μM, replicates: in singlicate; n = 1
[1] = test system: T1, ERK1
T1 construct: gene MAPK3

[2] = test system: T2, ERK2
T2 construct: gene MAPK1

[3] = test system: T3, ERK3
T3 construct: gene MAPK6

[4] = test system: T4, ERK4
T4 construct: gene MAPK4

[5] = test system: T5, ERK5
T5 construct: gene MAPK7

[6] = test system: T6, ERK8
T6 construct: gene MAPK15

[7] = test system: ERN1
[8] = test system: T7, FAK
T7 construct: gene PTK2

[9] = test system: FER
[10] = test system: FES
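Further: KINOMEscan kinase panel screen.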

SMILES	%Inh [1] [%]	%Inh [2] [%]	%Inh [3] [%]	%Inh [4] [%]	%Inh [5] [%]	%Inh [6] [%]	%Inh [7] [%]	%Inh [8] [%]	%Inh [9] [%]	%Inh [10] [%]
c1ccc(Oc2ccc(Nc3ccnc4cc(-c5ccc(CN6CCCCC6)o5)ccc34)cc2)nc1 [GW567143]	13	0	0	0	0	0	26	0	4	0
Nc1ncc(-c2cn[nH]c2)c2scc(-c3ccc4c(c3)CCN4C(=O)Cc3ccccc3)c12 [GSK2593067]	3	3	0	0	0	10	0	0	29	0
O=C1NC(=O)C(c2ccccc2Cl)=C1Nc1cccc(Cl)c1 [SB-342409]	10	0	68	17	0	61	26	10	0	0
NCCC(NC(=O)c1cc(Br)c(-c2ccnc3[nH]ccc23)s1)c1ccccc1.O=C(O)C(F)(F)F.O=C(O)C(F)(F)F (stereo not drawn) [GSK1307810]	4	0	7	0	0	33	22	9	3	0
CC(C)c1nc(-c2ccc(F)c(NS(=O)(=O)c3c(F)cccc3F)c2)c(-c2ccnc(Nc3ccc(N4CCOCC4)nc3)n2)s1 [GSK1804250]	8	0	1	0	10	38	49	0	41	15
CC(C)c1nc(-c2cccc(NS(=O)(=O)c3c(F)cccc3F)c2)c(-c2ccnc(Nc3ccc(N4CCOCC4)nc3)n2)s1.Cl [GSK1723980]	0	0	0	0	0	97.9	50	0	49	18
O=C(Nc1n[nH]c2nc(-c3ccccc3)ccc12)C1CC1 [SB-708999]	0	3	46	0	0	99.5	0	0	5	5
COC(=O)Nc1nc2ccc(Oc3ccc(CC(=O)Nc4cc(C(F)(F)F)ccc4F)cc3)cc2[nH]1 [GW680903]	0	0	0	7	0	0	0	0	0	0
Cc1ccc(O)cc1Nc1ccnc2cc(-c3ccc(CN4CCCCC4)o3)ccc12 [GW557777]	0	0	0	8	20	0	23	0	11	7
CN(c1ccc2c(c1)nc(NCc1ccccc1)n2C)c1ccnc(Nc2ccc(CS(C)(=O)=O)cc2)n1.Cl [GW811603]	0	3	0	0	1	6	1	23	4	0
O=C(Nc1c(F)cccc1F)c1cc(C(=O)c2ccccc2F)c[nH]1 [GSK1326180]	8	3	9	0	0	0	0	0	0	0
COc1ccc(NC(=O)c2ccoc2)cc1-c1ccc(C(=O)NCC2CC2)cc1 [GW810437]	0	7	0	6	7	0	33	0	0	7
Cl.O=C(Nc1ccc(Oc2ccc3[nH]c(NC(=O)c4ccco4)nc3c2)cc1)Nc1cc(C(F)(F)F)ccc1F [GW683134]	0	0	0	14	0	82	0	0	0	0
Cc1ccc(NC(=O)c2cccc(N3CCCCC3)c2)cc1-c1ccc(C(=O)NCC2CC2)cc1 [GSK1917008]	2	0	100	23	0	51	17	15	16	21
Cl.Cl.NC(CNC(=O)c1cc(Br)c(-c2ccnc3[nH]ccc23)s1)c1ccccc1 (stereo not drawn) [GSK1322949]	4	0	4	27	0	24	13	83	10	0
Cc1ccc(O)cc1Nc1ccnc2ccc(C(C)(C)C)cc12 [GW856805]	2	0	9	6	9	13	27	34	21	12
N#CC1(c2cccc(C(=O)Nc3cccc(Oc4ccc5nc(NC(=O)C6CC6)sc5n4)c3)c2)CC1	0	0	0	0	0	29	0	17	22	0

SMILES	%Inh [1] [%]	%Inh [2] [%]	%Inh [3] [%]	%Inh [4] [%]	%Inh [5] [%]	%Inh [6] [%]	%Inh [7] [%]	%Inh [8] [%]	%Inh [9] [%]	%Inh [10] [%]
Cc1ccc(-c2ccc3occ(-c4ccc(S(C)=O)cc4)c3c2)nn1 (stereo not drawn)	0	7	0	0	0	1	1	0	0	5
COc1cccc(C2=C(Nc3cccc(O)c3)C(=O)NC2=O)c1 [SB-390771]	3	0	6	26	0	16	0	0	0	2
Cc1ccc(NC(=O)c2ccnc(N3CCCCC3)c2)cc1-c1ccc(C(=O)NCC2CC2)cc1 [GW775610]	37	9	0	21	6	0	70	0	4	4
CN(c1ccc(NC(=O)Nc2cccc(Cl)c2)cc1)c1ccnc(N)n1.Cl [GW830707]	0	12	0	0	0	6	32	15	9	19
Cc1nn2c(=O)cc(N3CCO[C@H](C)C3)nc2n1Cc1cccc(Cl)c1Cl [GSK2373693]	0	0	0	19	0	26	0	0	8	0
Cc1ccc(C)c(NC(=O)Nc2ccc(C)c(-c3ccc(C(=O)Nc4ccncc4)cc3)c2)c1 [GSK1398473]	0	16	9	28	0	0	0	0	13	0
Cc1cccc(Nc2nc(N[C@H]3CCCC[C@H]3N)ncc2C(N)=O)c1.Cl [GSK986310]	8	27	27	49	0	0	2	12	84	0
COc1ccc(C2=C(Nc3cccc(O)c3)C(=O)NC2=O)cc1 [SB-390766]	0	0	6	22	100	15	20	98.1	0	0
CSc1ccc(NC2=C(c3ccc(Cl)cc3)C(=O)NC2=O)cc1 [SB-317658]	9	29	11	0	0	13	47	7	0	29
O=C(Nc1n[nH]c2cc(-c3cccs3)ccc12)C1CC1 [SB-731284]	0	0	0	0	0	85	29	0	0	0
CCn1cnc2c(NCc3ccccc3)ncnc21 [SKF-96418]	0	0	7	17	0	4	19	0	0	3
Cn1cc(-c2ccc3c(c2)CCN3C(=O)Cc2cc(F)cc(C(F)(F)F)c2)c2c(N)ncnc21 [GSK2635225]	15	0	0	24	0	8	6	11	34	0
CCNc1nccc(-c2c(-c3ccc(F)cc3)ncn2C2CCN(C)CC2)n1	0	0	0	0	0	4	100	0	0	0
Cn1cc(-c2cnc(N)c3c(-c4ccc5c(c4)CCN5C(=O)Cc4ccccc4)csc23)cn1 [GSK2593074]	0	0	0	0	15	11	28	7	10	14
COc1ccc(C)c(Nc2ccnc(Nc3ccc(-c4cnc[nH]4)cc3)n2)c1.Cl [GW784041]	0	9	16	0	0	4	0	0	2	2
COc1cc(Nc2nccc(N3CCC(NC(=O)Nc4ccc5c(c4)OCO5)C3)n2)cc(OC)c1OC (stereo not drawn) [GSK1379766]	0	0	0	0	0	0	0	0	11	0
